These results are taken from PubChem BioAssay (Tox21).

Several values for one entry are separate records, joined by “and”; a condition that tells them apart may be missing. Identical values can stand only once. Inconclusive results are not listed. More than one record can exist for a structure, and the calls need not agree. Activity calls are given as the source filed them. Unless noted, the call rests on the fitted dose curve.

In assay [1] the target is Gonadotropin-releasing hormone receptor (Homo sapiens) (UniProt P30968). The assay is described as follows: Human gonadotropin-releasing hormone receptor (GnRHR) small molecule agonists, calcium flux assay in GnRHR-HEK293 cells (AID 1920063). Further: nearly all actives have a fitted effect of over 35% in size. Further: potency means the concentration at half of the fitted maximal effect. The gist of the method: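 Agonist mode: compounds at 15 concentrations, in triplicate, went onto calcium dye-loaded GnRHR-HEK293 cells. Intracellular calcium was then followed as 480/540 nm fluorescence at 1 s intervals over 3 min.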
Sequence of Gonadotropin-releasing hormone receptor (Homo sapiens) (P30968 whole entry, looked up): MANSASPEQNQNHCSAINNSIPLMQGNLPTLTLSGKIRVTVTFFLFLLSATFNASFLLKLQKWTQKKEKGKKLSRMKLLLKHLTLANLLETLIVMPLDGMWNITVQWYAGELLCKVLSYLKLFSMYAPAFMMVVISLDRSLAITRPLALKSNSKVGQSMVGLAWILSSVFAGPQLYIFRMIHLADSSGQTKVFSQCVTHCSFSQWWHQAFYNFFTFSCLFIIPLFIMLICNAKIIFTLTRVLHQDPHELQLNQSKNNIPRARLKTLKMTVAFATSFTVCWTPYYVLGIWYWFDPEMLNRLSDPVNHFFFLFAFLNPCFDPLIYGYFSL
In general terms: Calcium assays in cells follow changes in intracellular calcium, usually with a dye or a luminescent sensor.

Assay [2] can be described thus: p53 small molecule agonists, cell-based qHTS assay with human liver microsomes: qHTS cell viability counter screen (AID 1963579). Further: nearly all actives have a fitted effect of over 45% in size. Further: potency means the concentration at half of the fitted maximal effect. The gist of the method:
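Seed p53RE-bla cells at 4,000 per well; incubate 5 h at 37 C; add compound, human liver microsomes and NADPH; incubate 16 h at 37 C; add CellTiter-Glo; after 30 min at room temperature, read luminescence.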

Assay [3] can be described thus: p53 small molecule agonists, cell-based qHTS assay with rat liver microsomes: qHTS cell viability counter screen (AID 1963580). Further: nearly all actives have a fitted effect of over 45% in size. Further: potency means the concentration at half of the fitted maximal effect. The gist of the method: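 Counter screen for cytotoxicity under metabolic activation: rat liver microsomes and NADPH, 0.5 mg/mL final each, added with compounds to p53RE-bla HCT-116 cells; 16 h at 37 C, then ATP luminescence read.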
A short description of assay [4]: p53 small molecule agonists, cell-based qHTS assay: qHTS cell viability counter screen (AID 1963581). Further: nearly all actives have a fitted effect of over 45% in size. Further: potency means the concentration at half of the fitted maximal effect. The gist of the method:
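Counter screen read by CellTiter-Glo luminescence (ATP content, 30 min at room temperature), run in the same wells as the beta-lactamase reporter read. HCT-116 p53RE-bla cells saw compounds for 16 h at 37 C.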
A general note: qHTS replaces the single test concentration by a dilution series.

Assay [5] concerns the target 5-hydroxytryptamine receptor 2A (Homo sapiens) (UniProt P28223). The assay is described as follows: 5-hydroxytryptamine receptor 2A (HTR2A) small molecule antagonists, cell-based qHTS assay (AID 1963586). Further: nearly all actives have a fitted effect of over 45% in size. Further: potency means the concentration at half of the fitted maximal effect. The gist of the method: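 CHO cells stably expressing human HTR2A were plated for 18 h at 37 C, then loaded with calcium dye for 1 h. Compounds were preincubated 5 min at room temperature before DOI (4 nM solution) was added. Kinetic fluorescence was read for 3 min.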

Assay [6] has the same target. Briefly: 5-hydroxytryptamine receptor 2A (HTR2A) small molecule agonists, cell-based qHTS assay (AID 1963587). Further: nearly all actives have a fitted effect of over 30% in size. Further: potency means the concentration at half of the fitted maximal effect. The gist of the method: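 HTR2A-CHO cells, plated 18 h at 37 C/5% CO2, dye-loaded 1 h at 37 C; compounds in DMSO added by pin tool (agonist mode). Intracellular calcium flux read as kinetic fluorescence on FDSS over 2 min at 1 s intervals.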
Assay [7] addresses Muscarinic acetylcholine receptor M1 (Homo sapiens) (UniProt P11229). Briefly: Cholinergic receptor muscarinic 1 (CHRM1) small molecule antagonists, cell-based qHTS assay (AID 1963588). Further: nearly all actives have a fitted effect of over 40% in size. The gist of the method: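 Compounds were tested at 15 concentrations in three independent runs. Dye-loaded CHRM1-CHO cells were exposed 5 min at room temperature before stimulation by acetylcholine added at 50nM. Intracellular calcium was read kinetically on FDSS for 3 min.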

Assay [8] has the same target. Briefly: Cholinergic receptor muscarinic 1 (CHRM1) small molecule agonists, cell-based qHTS assay (AID 1963589). Further: nearly all actives have a fitted effect of over 35% in size. Further: potency means the concentration at half of the fitted maximal effect. The gist of the method:
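Agonist-mode calcium-flux screen: compounds at 15 concentrations, three independent runs, were pin-transferred onto dye-loaded human CHRM1-CHO cells. Fluorescence was then recorded kinetically every second over minutes.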

The target in assay [9] is Beta-2 adrenergic receptor (Homo sapiens) (UniProt P07550). The assay is described as follows: Adrenergic beta2 receptor (ADRB2) small molecule antagonists, cell-based qHTS assay (AID 1963592). Further: nearly all actives have a fitted effect of over 50% in size. Further: potency means the concentration at half of the fitted maximal effect. The gist of the method: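 Assay format: CHO-ADRB2 cells, 18-20hr seeding at 37C/5% CO2, then compound plus 1nM isoproterenol agonist mix for 0.5hr RT. Homogeneous time-resolved fluorescence cAMP detection after 1hr, expressed as 665/615 nm ratio.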
Sequence of Beta-2 adrenergic receptor (Homo sapiens) (P07550 whole entry, looked up): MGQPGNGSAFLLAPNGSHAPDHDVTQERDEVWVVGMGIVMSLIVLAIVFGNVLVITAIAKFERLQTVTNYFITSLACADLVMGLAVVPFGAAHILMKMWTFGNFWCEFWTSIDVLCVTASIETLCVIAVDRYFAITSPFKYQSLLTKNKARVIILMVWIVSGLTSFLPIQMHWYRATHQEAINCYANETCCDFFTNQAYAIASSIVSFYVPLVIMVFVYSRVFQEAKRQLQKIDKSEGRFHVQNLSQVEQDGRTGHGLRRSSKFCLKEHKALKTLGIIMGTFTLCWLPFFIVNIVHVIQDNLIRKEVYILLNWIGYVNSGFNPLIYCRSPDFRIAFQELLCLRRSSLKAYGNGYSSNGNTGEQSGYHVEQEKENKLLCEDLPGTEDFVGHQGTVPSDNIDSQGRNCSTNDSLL

The target in assay [10] is D(2) dopamine receptor (Homo sapiens) (UniProt P14416). Briefly: Dopamine D2 receptor (DRD2) small molecule antagonists, cell-based qHTS assay (AID 1963595; active means well fitted inhibition curve with a large enough effect in the signal ratio in the repeat runs, with a control signal flat; the % refers to the signal ratio; further: potency means the concentration at half of the fitted maximal effect). The gist of the method: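 Readout: HTRF cAMP, cAMP-d2 competing with cellular cAMP for anti-cAMP cryptate, read after 1 h. Cells: DRD2-HEK293. Conditions: 0.1 mM Ro20-1724, 12 nM quinpirole, 200 nM NKH477, 30 min RT.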
Sequence of D(2) dopamine receptor (Homo sapiens) (P14416 whole entry, looked up): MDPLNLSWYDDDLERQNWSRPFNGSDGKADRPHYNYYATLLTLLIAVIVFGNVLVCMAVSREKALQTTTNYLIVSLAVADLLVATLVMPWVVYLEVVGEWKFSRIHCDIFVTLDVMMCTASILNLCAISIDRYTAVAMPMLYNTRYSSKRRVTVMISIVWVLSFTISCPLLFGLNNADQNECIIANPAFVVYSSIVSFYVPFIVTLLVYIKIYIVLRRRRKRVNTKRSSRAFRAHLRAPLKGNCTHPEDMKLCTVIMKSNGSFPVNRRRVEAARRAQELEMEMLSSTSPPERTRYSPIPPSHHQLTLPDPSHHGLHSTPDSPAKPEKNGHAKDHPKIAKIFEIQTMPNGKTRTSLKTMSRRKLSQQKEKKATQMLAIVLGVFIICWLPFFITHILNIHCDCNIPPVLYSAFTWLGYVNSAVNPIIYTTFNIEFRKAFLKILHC

Assay [11] addresses KiSS-1 receptor (Homo sapiens) (UniProt Q969F8). Briefly: Human kisspeptin (KISS1R) small molecule agonists, calcium flux assay in KISS1R-HEK293 cells (AID 1920064; active means well fitted activation curve with a large enough effect in the repeat runs). The gist of the method: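 Agonist mode: intracellular calcium rise tracked at 1 s intervals over 3 min (480/540 nm) immediately after compound addition to dye-loaded KISS1R-HEK293 stable cells. Each compound tested at 15 concentrations in triplicate.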

Assay [12] can be described thus: p53 small molecule agonists, cell-based qHTS assay with human liver microsomes (AID 1963577). The gist of the method: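 Cells carrying a p53-responsive bla reporter were rested 5 h (37 C, 5% CO2) before compound transfer. Human liver microsomes plus NADPH, 0.5 mg/mL final apiece, supplied metabolism during the 16 h 37 C exposure.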
Assay [13] is described as follows: p53 small molecule agonists, cell-based qHTS assay with rat liver microsomes (AID 1963578). The gist of the method: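 Fluorescence from a beta-lactamase reporter under a p53 response element was measured after cells had been incubated 16 h at 37 C with test compound and rat liver microsomes plus NADPH (0.5 mg/mL final each).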
Assay [14] has as its target D(2) dopamine receptor (Homo sapiens) (UniProt P14416). Briefly: Dopamine D2 receptor (DRD2) small molecule agonists, cell-based qHTS assay (AID 1963594). Further: nearly all actives have a fitted effect of over 35% in size. Further: potency means the concentration at half of the fitted maximal effect. The gist of the method:
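HEK293 cells stably expressing DRD2 were cultured 24 h at 37 C, then given Ro20-1724 (0.1 mM final) and compounds for 10 min at room temperature. NKH477 (200nM) was then added for 30 min. cAMP was read by HTRF.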

Assay [15] can be described thus: Nuclear factor erythroid 2-related factor 2/antioxidant responsive element (Nrf2/ARE) small molecule agonists: luciferase reporter gene qHTS assay in human keratinocytes (AID 1919969). Further: nearly all actives have a fitted effect of over 35% in size. A general note: In a reporter assay the amount or activity of a reporter protein is the signal.
The nature of assay [16]: G protein-coupled receptor (GPCR) small molecule agonists, calcium flux assay: HEK293 wild type cell line counter screen (AID 1920065). The gist of the method: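 Calcium flux counter screen: compound added in agonist mode at 15 concentrations in triplicate to dye-loaded parental HEK293 cells. Fluorescence (480/540) read kinetically for 3 min; ATP served as positive control.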

The nature of assay [17]: p53 small molecule agonists, cell-based qHTS assay (AID 1963582; active means well fitted activation curve with a large enough effect in the signal ratio in the repeat runs, not every such curve was filed as active; the % refers to the signal ratio; further: potency means the concentration at half of the fitted maximal effect). The gist of the method:
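Read-out is beta-lactamase FRET fluorescence after 2 h at room temperature with LiveBLAzer B/G substrate. p53 response element-bla cells were treated 16 h at 37 C with compounds in DMSO, added 5 h after seeding.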

The nature of assay [18]: cAMP Responsive Elements (CRE) small molecule agonists, cell-based qHTS assay (AID 1963590). The gist of the method: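 Agonist mode: compound added to CRE-bla HEK 293T cells (2,000/well, 18 h after plating) for 3 h at 37 C/5% CO2. Reporter activity detected via FRET beta-lactamase substrate, 2 h room-temperature loading.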
Assay [19] is described as follows: cAMP Responsive Elements (CRE) small molecule antagonists, cell-based qHTS assay (AID 1963591; active means well fitted inhibition curve with a large enough effect in the signal ratio in the repeat runs, not every such curve was filed as active; the % refers to the signal ratio). The gist of the method:
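Antagonist mode: compounds are added alongside the adenylyl cyclase activator NKH477 (0.25 uM final) to CRE-bla HEK293T cells for 3 h. LiveBLAzer FRET substrate, 2 h at room temperature, reports bla expression.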

The target of assay [20] is Beta-2 adrenergic receptor (Homo sapiens) (UniProt P07550). The assay is described as follows: Adrenergic beta2 receptor (ADRB2) small molecule agonists, cell-based qHTS assay (AID 1963593).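 Further: CHO cells stably overexpressing human ADRB2.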 The gist of the method: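 CHO cells stably over-expressing ADRB2 were plated overnight at 37C, then dosed with compounds plus a stimulation mix containing 100uM IBMX and 25uM Ro-20-1724 for 0.5hr at room temperature. cAMP was measured by HTRF competition, 1hr.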

Sequence of 5-hydroxytryptamine receptor 2A (Homo sapiens) (P28223 whole entry, looked up): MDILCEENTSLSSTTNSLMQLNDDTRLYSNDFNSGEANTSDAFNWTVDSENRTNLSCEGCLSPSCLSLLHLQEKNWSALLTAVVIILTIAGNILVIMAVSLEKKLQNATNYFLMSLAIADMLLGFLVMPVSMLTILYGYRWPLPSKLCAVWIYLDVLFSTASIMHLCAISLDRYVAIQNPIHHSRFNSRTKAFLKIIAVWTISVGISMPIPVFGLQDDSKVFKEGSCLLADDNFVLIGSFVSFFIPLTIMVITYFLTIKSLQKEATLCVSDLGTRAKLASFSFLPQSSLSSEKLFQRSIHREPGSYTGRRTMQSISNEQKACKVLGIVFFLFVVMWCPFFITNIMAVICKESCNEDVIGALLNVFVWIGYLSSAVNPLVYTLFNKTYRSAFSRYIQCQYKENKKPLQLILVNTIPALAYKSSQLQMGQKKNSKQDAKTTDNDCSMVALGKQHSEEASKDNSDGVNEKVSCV
Sequence of KiSS-1 receptor (Homo sapiens) (Q969F8 whole entry, looked up): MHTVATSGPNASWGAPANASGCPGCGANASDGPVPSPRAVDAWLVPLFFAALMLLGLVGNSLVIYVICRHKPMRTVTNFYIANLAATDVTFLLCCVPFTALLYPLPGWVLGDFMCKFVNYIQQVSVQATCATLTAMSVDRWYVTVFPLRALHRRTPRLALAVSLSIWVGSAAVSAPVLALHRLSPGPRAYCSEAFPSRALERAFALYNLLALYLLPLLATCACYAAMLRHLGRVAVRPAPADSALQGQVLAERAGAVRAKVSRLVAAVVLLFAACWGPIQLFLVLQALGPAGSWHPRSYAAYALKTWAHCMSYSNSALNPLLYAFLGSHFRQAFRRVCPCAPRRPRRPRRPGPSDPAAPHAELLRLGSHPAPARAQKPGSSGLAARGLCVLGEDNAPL
Sequence of Muscarinic acetylcholine receptor M1 (Homo sapiens) (P11229 whole entry, looked up): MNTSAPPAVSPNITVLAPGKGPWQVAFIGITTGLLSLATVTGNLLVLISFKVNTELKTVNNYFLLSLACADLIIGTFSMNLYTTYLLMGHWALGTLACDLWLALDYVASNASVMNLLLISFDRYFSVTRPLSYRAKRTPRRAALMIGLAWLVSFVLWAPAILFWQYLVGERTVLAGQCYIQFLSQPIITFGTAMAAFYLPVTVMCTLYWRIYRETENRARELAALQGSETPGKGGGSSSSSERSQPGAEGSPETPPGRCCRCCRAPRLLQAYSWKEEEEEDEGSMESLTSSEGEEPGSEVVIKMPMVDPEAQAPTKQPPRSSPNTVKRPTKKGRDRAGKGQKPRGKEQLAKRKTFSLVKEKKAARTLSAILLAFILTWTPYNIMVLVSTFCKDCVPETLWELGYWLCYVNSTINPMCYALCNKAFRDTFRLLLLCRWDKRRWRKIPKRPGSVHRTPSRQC

Take `[Cl-].[Cl-].[Hg+2]`: the Potency is 38.7 µM (active) and 38.9 µM (active) in [1]; 5.74 µM (active) and 10.2 µM (active) in assay [2]; 16.2 µM (active) and 4.08 µM (active) in assay [3]; 3.62 µM (active) and 9.13 µM (active) in [4]; 54.9 µM (active) in [6]; 54.9 µM (active) in assay [8]. Further, the results for the Potency in [9] and in [10] were 48.3 µM (active) and 1.92 µM (active), respectively. Moreover, the Potency result in assay [5] and in assay [7] was “inactive” each time.
Turning to `C=CC(=O)OCC(CC)(COC(=O)C=C)COC(=O)C=C`, the Potency entry in [1], in [11], in [12], in assay [13], in assay [5] and in assay [6] was “inactive” throughout. In addition, the Potency result in assay [7], in [8] and in assay [14] was “inactive” each time. In addition, the Potency in assay [4] is 26.4 µM (active); in [10], “inactive and 48.6 µM (active)”.
On to `O=C1C=CC(=O)C=C1`, for which the Potency result in assay [15], in [1], in [11], in assay [16], in assay [12] and in assay [13] was “inactive” in each case. Also, the Potency result in assay [2], in assay [3], in assay [4], in [17], in assay [5] and in assay [6] was “inactive” throughout. In addition, the Potency entry in assay [7], in assay [8], in [18], in assay [19], in [9] and in assay [20] was “inactive” each time. The Potency result in assay [14] and in assay [10] was “inactive” in each case.
Consider `CON(C)C(=O)Nc1ccc(Cl)c(Cl)c1`, for which the Potency result in [1], in assay [16], in assay [12], in assay [13], in assay [3] and in assay [4] was “inactive” throughout. Also, the Potency result in assay [17], in assay [6], in [8], in assay [18], in assay [19] and in [9] was “inactive” each time. The Potency entry in [20], in assay [14] and in assay [10] was “inactive” each time.
As for `COCCC#N`, the Potency entry in assay [15], in [1], in assay [11], in [16], in assay [12] and in assay [13] was “inactive” in each case. Also, the Potency entry in assay [2], in [3], in assay [4], in assay [17], in [5] and in [6] was “inactive” throughout. The Potency entry in assay [7], in [8], in assay [18], in assay [19], in assay [9] and in assay [20] was “inactive” in each case. Besides, the Potency entry in assay [10] is “inactive”.
In the case of `COC(=O)C(Cl)C(=O)OC`, the Potency entry in assay [11], in [16], in [12], in assay [13], in [2] and in assay [3] was “inactive” throughout. Moreover, the Potency entry in assay [4], in [5], in assay [7], in [8], in [18] and in [19] was “inactive” in each case. The Potency result in assay [9], in assay [20], in assay [14] and in assay [10] was “inactive” throughout.
As for `COC(=O)Nc1nc2ccccc2[nH]1`, the Potency entry in assay [1], in assay [12], in assay [13], in assay [2], in assay [3] and in [5] was “inactive” in each case. In addition, the Potency result in assay [6], in assay [7], in assay [8], in assay [18], in assay [20] and in [14] was “inactive” in each case. For the same molecule, in assay [10], the Potency result is “inactive”. In addition, the Potency in assay [17] is 9.13 µM (active).
In the case of `CCCCCCCCn1sccc1=O`, the Potency entry in [11], in [16], in [12], in assay [13], in assay [7] and in [8] was “inactive” each time. For the same molecule, the Potency entry in [9] and in assay [10] was “inactive” each time. Also, the Potency in [2] is 40.9 µM (active) and inactive; in [4] it was 40.9 µM (active) and 38.1 µM (active); in [5], “inactive and 1.11 µM (active)”; in assay [14], 42.8 µM (active).
Turning to `O=C(O)c1ccccc1O`, the Potency result in assay [1], in [11], in assay [16], in assay [18], in assay [19] and in assay [9] was “inactive” in each case. Moreover, the Potency result in assay [10] was “inactive”.
